Drawing on PubChem BioAssay (NCATS), this text covers Potency for 40 compounds.

Results filed as inconclusive are left out. Entries that show only a call come without a potency. Active and inactive are the calls of the source. Calls come from the whole dose curve; as a rule, active = well fitted inhibition curve with a large enough effect; inconclusive = small, poorly fitted or top-dose-only effect; inactive = flat fitted curve, though single readings scatter.

Chain of Calcium and integrin-binding protein 1 (Homo sapiens) (Q99828 whole entry, looked up): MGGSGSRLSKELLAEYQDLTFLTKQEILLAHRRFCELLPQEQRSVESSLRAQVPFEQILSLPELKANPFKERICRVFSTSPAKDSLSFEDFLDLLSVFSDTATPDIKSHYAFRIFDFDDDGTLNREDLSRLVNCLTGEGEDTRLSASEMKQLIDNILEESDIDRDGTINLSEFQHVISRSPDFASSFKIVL

The experiment deals with Calcium and integrin-binding protein 1 (Homo sapiens) (UniProt Q99828). In words: Primary qHTS for Identification of Calcium Integrin Binding Protein 1 (CIB1) Competitor (AID 1508620). Note: top concentration of the series differs between compounds. To be noted: CIB1-GST / FITC-alphaIIb peptide fluorescence polarization; series mostly up to 114 µM. A digest of the protocol:
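Fluorescence polarization competition: GST-tagged CIB1 (1 uM final) preincubated with compound 15 min at room temperature, then FITC-labelled alphaIIb peptide (100 nM final) added. After 15 min at room temperature, polarization read at Ex 480/Em 540.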
With `NC(=O)c1c(NC(=O)c2ccncn2)sc2c1CCCC2`, the Potency result was “inactive”.
With `O=[S+]([O-])(c1ccc2c(c1)OCCO2)N1CCN([S+](=O)([O-])c2cc(Cl)ccc2F)CC1`, the Potency entry is “inactive”.
The entry for `Oc1ccc(COCc2ccccc2)c2cccnc12` is “inactive”; for `COc1cc(F)c(S(=O)(=O)N2CCN(S(=O)(=O)c3ccc(NC(C)=O)cc3)CC2)c(F)c1` it is “inactive”; for `Cc1ccnc(NC(=S)NC2CN(c3cccc(C(F)(F)F)c3)C2)c1` it is “inactive”.
The entry for `O=C(Nc1ccc(-c2cccnc2)nc1)c1cccs1` is “inactive”; for `COC(=O)c1ccc(Cn2ncc3c4sc(C)cc4n(C)c3c2=O)cc1` it is “inactive”.
In the case of `Fc1cnc(-c2ccccc2C(F)F)nc1NCc1ccc(-c2cccnc2)cc1` it was “inactive”; in that of `Cc1ccc(C[C@H](C(=O)O)N2C(=O)c3ccc(C(=O)O)cc3C2=O)cc1`, “inactive”.
On to `O=C1Nc2ccccc2/C1=C\c1ccc(O)cc1`, for which the Potency result was “inactive”.
As for `CCOc1ccc(NC(=O)Nc2ccc(-c3nc4ccccc4[nH]3)cc2)cc1`, the Potency entry was “inactive”.
In the case of `CC(C)(NC(=O)Nc1ccccc1Cl)C(=O)N1CCC(C(=O)O)CC1` it was “inactive”; in that of `COc1cc(N2C(=O)c3ccccc3C2=O)c2ncccc2c1`, “inactive”; in that of `COc1ccc(C2=Nn3c(nnc3-c3ccc(OC)c(OC)c3)SC2)cc1OC`, “inactive”.
In the case of `NC(=O)C1CCN(c2nc(-c3ccc(Br)cc3)cs2)CC1` it was “inactive”; in that of `CC(C)N1CCc2c(-c3nc4ccccc4s3)csc2C1`, “inactive”; in that of `O=C(N[C@H]1CCCc2c1cnn2-c1ccc(F)cc1F)c1ccccn1`, “inactive”.
The entry for `Cc1sc(NC(=O)Cc2ccc3c(c2)OCO3)nc1-c1ccc2c(c1)CCN2C(=O)c1ccccc1F` is “inactive”; for `O=C(Nc1ccc(-c2nc3ccccc3[nH]2)cc1)c1ccc(Cl)c(Cl)c1` it is “inactive”.
Consider `Cc1ccc(C(=O)Nc2ccccc2C(=O)Nc2nc(-c3ccccc3)cs2)cc1`, for which the Potency result was “inactive”.
The entry for `O=C(Nc1ccc(F)c(C(F)(F)F)c1)Nc1ccc(-c2ccncc2)s1` is “inactive”; for `O=C(Nc1cccc(C(F)(F)F)c1)c1cccs1` it is “inactive”.
In the case of `O=C(COC(=O)CNC(=O)c1ccccc1Cl)Nc1cc(C(F)(F)F)ccc1Cl` it was “inactive”; in that of `O=S(=O)(c1ccc2c(c1)OCCO2)N1CCCN(S(=O)(=O)c2c(F)cccc2F)CC1`, “inactive”.
The entry for `CC(=O)Nc1sc2c(c1-c1ccccc1)CCNC2` is “inactive”; for `CC(=O)Nc1sc2c(c1C#N)CCN(C(C)C)C2` it is “inactive”; for `O=S(=O)(Nc1nc(-c2ccccc2C(F)(F)F)nc2ccccc12)c1ccc(-c2ccnc(C(F)(F)F)c2)cc1` it is “inactive”.
For `O=S(=O)(c1cccc(Br)c1)N1CCN(S(=O)(=O)c2ccc3c(c2)OCCO3)CC1`, the Potency result is “inactive”.
The entry for `CC(=O)NC(c1cc(F)c2cccnc2c1O)C1CC1` (stereo not given) is “inactive”; for `CCN(CC)C(=O)COC(=O)c1ccc(S(C)(=O)=O)c([N+](=O)[O-])c1` it is “inactive”.
For `COc1ccc(-c2nnc3n2N=C(c2cc(OC)ccc2OC)CS3)cc1`, the Potency result was “inactive”.
In the case of `O=[S+]([O-])(c1ccc(-c2ccccc2)cc1)N1CCN([S+](=O)([O-])c2ccc3c(c2)OCCO3)CC1` it was “inactive”; in that of `O=C(CNC(=O)c1ccc(Cl)c(C(F)(F)F)c1)OC(C(=O)Nc1cc(C(F)(F)F)ccc1Cl)c1ccccc1` (stereo not given), “inactive”; in that of `NC(=O)C1CCN(c2nc(-c3ccc(N4CCCCC4)nc3)cs2)CC1`, “inactive”.
Consider `Cc1ccc(NC(=O)CN2C(=O)N/C(=C\c3ccco3)C2=O)cc1`, for which the Potency result is “inactive”.
In the case of `Cc1cc2c(s1)c1cnn(Cc3c(F)c(F)c(C(F)(F)F)c(F)c3F)c(=O)c1n2C` it was “inactive”; in that of `COc1ccc(OC)c(C2=Nn3c(nnc3-c3ccc(OC)c(OC)c3)SC2)c1`, “inactive”; in that of `O=C(O)c1ccc(-n2cccc2/C=C2\SC(=O)N(Cc3ccc(Cl)cc3)C2=O)cc1`, “inactive”.
In the case of `S=C(Nc1cc(Cl)ccn1)N1CCN(c2ccc(Cl)c(Cl)c2)CC1` it was “inactive”; in that of `COc1ccc(OC)c(NC(=O)C(OC(=O)CNC(=O)c2ccccc2)c2ccccc2)c1` (stereo not given), “inactive”.
